Laboratory results from PubChem BioAssay (NCI).
Where “and” joins values, the source holds several entries; their conditions need not be identical. Equal entries are not always repeated. This is part of a sample that, as a whole, favours compounds with a hit. Of some 79,000 tested, about 15% had one in any assay. Calls of active or inactive are those of the source. Cut-off read from the data, not from the text of the source: active = growth inhibition above about 70%; inactive = the rest.

Tests used:
[1] = NCI Yeast Anticancer Drug Screen. Data for the rad50 strain (AID 155);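 note: 0% = growth of vehicle-only cultures of the same strain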; details: S. cerevisiae rad50 strain growth inhibition, active compounds read high; at 50.0 µM unless noted
Procedure, shortened: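 Vehicle-treated cultures provide the reference for the growth inhibition reported for compound-exposed, repair-deficient yeast.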

[2] = NCI Yeast Anticancer Drug Screen. Data for the mec2-1 strain (AID 157); details: S. cerevisiae mec2-1 strain, active compounds read high; at 50.0 µM unless noted
Procedure, shortened: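 Compounds were applied to mec2-1 yeast cells. Their growth was then compared with that of vehicle-treated cultures to give growth inhibition.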

[3] = NCI Yeast Anticancer Drug Screen. Data for the sgs1 mgt1 strain (AID 161);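 note: 0% = growth of cultures given vehicle only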; details: S. cerevisiae sgs1 mgt1 strain, active compounds read high; at 50.0 µM unless noted
Procedure, shortened: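 Compounds are added to genetically altered yeast, and growth is compared with cultures given vehicle alone to give percent inhibition.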

[4] = NCI Yeast Anticancer Drug Screen. Data for the cln2 rad14 strain (AID 165);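 note: 0% = growth equal to vehicle treated cultures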; details: S. cerevisiae cln2 rad14 strain, active compounds read high; at 50.0 µM unless noted
Procedure, shortened: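 Strain: cln2 rad14 yeast, altered in cell cycle control and DNA damage repair. Read-out: growth inhibition vs vehicle.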

[5] = NCI Yeast Anticancer Drug Screen. Data for the bub3 strain (AID 167); details: S. cerevisiae bub3 mutant strain, active compounds read high; at 50.0 µM unless noted
Procedure, shortened: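 Mutant yeast screening strain plus compound; vehicle-treated cultures serve as the 0% inhibition reference.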

[6] = NCI Yeast Anticancer Drug Screen. Data for the mlh1 rad18 strain (AID 175); details: S. cerevisiae mlh1 rad18 strain growth inhibition, active compounds read high; at 50.0 µM unless noted
Procedure, shortened: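 A repair-deficient yeast strain is exposed to test compound, and growth is scored relative to vehicle-treated controls.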

Measured: growth inhibition

CC(C)(C)C(=O)CC(=O)C(F)(F)C(F)(F)C(F)(F)F.CC(C)(C)C(=O)CC(=O)C(F)(F)C(F)(F)C(F)(F)F.CC(C)(C)C(=O)CC(=O)C(F)(F)C(F)(F)C(F)(F)F.[La]
inactive: [1] 2.85% | [2] -0.9% | [3] -3.95% | [4] -8.85% | [5] -3.95% | [6] 18.8%

c1ccc(CN(Cn2cccn2)Cn2cccn2)nc1
inactive: [1] 7.15% | [2] -9% | [3] 23.1% | [4] 23.9% | [5] -0.4% | [6] 34.8%

CC(=O)OCCN(CCOC(C)=O)CCOC(C)=O
inactive: [1] -8.4% | [2] -3.5% | [3] -3.4% | [4] -52.3% | [5] -3.4% | [6] 18.5%

COc1cccc(C#CC(=O)O)c1
inactive: [1] -25.6% | [2] -20.9% | [3] -18.9% | [4] -5.35% | [5] -21.9% | [6] -11.6%

COS(=O)(=O)CC(O)(c1ccccc1)c1ccccc1
inactive: [1] 12.7% | [2] -2.3% | [3] 48.8% | [4] -14.6% | [5] -5.8% | [6] 6.05%

NC(=O)C(c1ccccc1)C1(O)CCCCC1 (stereo not given)
inactive: [1] 7.7% | [2] 5.7% | [3] 9.7% | [4] 6.95% | [5] 3.2% | [6] 11.4%

Nc1nc(N)c2[nH]cnc2n1
inactive: [1] 0.6% and 18.9% | [2] -1.5% and -3.95% | [3] 3.65% and -1.85% | [4] 10.7% and -30.4% | [5] 0.6% and -16.6% | [6] -43.9% and 1.2%

CCCCNC(=O)/C=C/C(=O)NCCCC
inactive: [1] 11.5% | [2] 1.95% | [3] -0.9% | [4] -36.4% | [5] -7.35% | [6] -1.5%

Oc1cc(O)c2c(c1)OC(c1ccc(O)c(O)c1)C(O)C2O (stereo not given)
inactive: [1] 20.2% | [2] 6.6% | [3] 14.3% | [4] -3.55% | [5] 21.2% | [6] 30.9%

O=C1C2C3ON(c4ccccc43)C2C(=O)N1c1ccccc1 (stereo not given)
inactive: [1] -0.65% | [2] 21% | [3] 15.4% | [4] 2.4% | [5] 3.6% | [6] -3.55%

CCOC(=O)CC(c1ccccc1)C(C)(C(=O)OCC)C(=O)OCC (stereo not given)
inactive: [1] -18.3% | [2] -10.8% | [3] 14.8% | [4] 35.9% | [5] 14.2% | [6] -9.3%

CCCCN(CCCC)CCC(O)c1cc(-c2ccc(C(F)(F)F)cc2)nc(C(F)(F)F)c1 (stereo not given)
active: [1] 98.5% | [3] 97.6% | [4] 97.8% | [6] 96.8%
inactive: [2] 56.2% | [5] 47.1%

CC(C)(O)C1CC(=O)C(C)(C2C(O)CC3(C)C4CC=C5C(CCC(O)C5(C)C)C4(C)C(=O)CC23C)O1 (stereo not given)
inactive: [1] 65% | [2] 63% | [3] 45% | [4] 42.9% | [5] 56.1% | [6] 47.6%

O=C(CNc1nncs1)NO
inactive: [1] 15.1% | [2] -8.95% | [3] 0.3% | [4] 1.05% | [5] -1.35% | [6] -1.7%

COc1ccc(/C(=N/N)C(C)(C)C)cc1
inactive: [1] 5.8% | [2] -2.8% | [3] -7.95% | [4] -15.8% | [5] -1.6% | [6] -1.9%

C=CCOC(=O)COc1ccc(Cl)cc1
inactive: [1] -0.95% | [2] -8.1% | [3] -12.3% | [4] -2.15% | [5] -7.75% | [6] 0.55%

C=C(NC(=O)C(=C)NC(=O)c1csc(C2=NC3c4csc(n4)C4NC(=O)c5csc(n5)C(C(C)(O)C(C)O)NC(=O)C5CSC(=N5)/C(=C/C)NC(=O)C(C(C)O)NC(=O)c5csc(n5)C3(CC2)NC(=O)C(C)NC(=O)C(=C)NC(=O)C(C)NC(=O)C(C(C)CC)NC2C=Cc3c(C(C)O)cc(nc3C2O)C(=O)OC4C)n1)C(N)=O (stereo not given)
inactive: [1] 11.9% and 15.1% | [2] 10.8% and -10.4% | [3] 13.8% and 18.1% | [4] 29.5% and 23.2% | [5] 34.2% and 32.5% | [6] 13.2% and 36.2%

NNC(=O)Oc1cccc2ccccc12
inactive: [1] 22.1% | [2] 19.3% | [3] 9.9% | [4] -4.4% | [5] 36.4% | [6] 42.5%

OCCCCC(O)CO (stereo not given)
inactive: [1] -2.55% | [2] -13.7% | [3] -1.1% | [4] -8.65% | [5] -18.6% | [6] -7.3%

COc1ccc2nc3cc(Cl)ccc3c(SCC(=O)Nc3ccccc3-c3ccccc3NC(=O)CSc3c4ccc(Cl)cc4nc4ccc(OC)cc34)c2c1
inactive: [1] -0.1% | [2] -2.9% | [3] -3.05% | [4] 22.9% | [5] 2.5% | [6] 7.8%

Cc1ccc(OCCC(=O)O)cc1
inactive: [1] 6.9% | [2] -6.15% | [3] -11.2% | [4] -63.5% | [5] -26.6% | [6] -1.65%

CC(C)C(=O)/C=C/c1ccc(Cl)cc1
inactive: [1] 0.95% and -1.3% | [2] -18.9% and -16.6% | [3] -16.1% and -10.2% | [4] -66.7% and -44.9% | [5] -0.75% and -28.1% | [6] -16.9% and -8.65%

O=C(Oc1ccc(O)cc1)N(c1cccc2ccccc12)c1cccc2ccccc12
inactive: [1] 38% | [2] 18.1% | [3] 40.6% | [4] 22.4% | [5] 66% | [6] 44.2%

C(=Nc1ccc(N=Cc2ccco2)cc1)c1ccco1
inactive: [1] 10.8% | [2] 2.3% | [3] 0.5% | [4] -8.1% | [5] -8.5% | [6] 7.35%

CC1Sc2ccccc2-c2[nH]c3ccccc3c21 (stereo not given)
inactive: [1] 32.8% | [2] 49% | [3] 16% | [4] 5% | [5] 31.7% | [6] 66.1%

CCOc1ccccc1N=Nc1c(-c2ccccc2)nn(C(=O)CC(=O)Nc2cccc(Cl)c2)c1-c1ccccc1
inactive: [1] 12.6% | [2] -13.9% | [3] 40.9% | [4] 9.2% | [5] 26.2% | [6] 22.2%

CC(CC(C)C(=O)O)C(=O)O (stereo not given)
inactive: [1] -13.5% | [2] -28.2% | [3] -24.1% | [4] 0.4% | [5] -47.8% | [6] 3.25%

O=C1CCC2OC3CCC(=O)N3CN12 (stereo not given)
inactive: [1] 9.8% | [2] 8% | [3] 6.55% | [4] -11.3% | [5] 4.95% | [6] -3.6%

CCN(CC)C(=O)Oc1cccc(NC(=O)OC)c1
inactive: [1] 16% | [2] 47.2% | [3] 29.4% | [4] 16.1% | [5] 49.2% | [6] 33.4%

CC1(CO)C2CCC(CC2)C1CO (stereo not given)
inactive: [1] -3% | [2] 1.85% | [3] -4.4% | [4] -20.2% | [5] -5.1% | [6] 2.5%

NC1=NC(=O)/C(=C/c2ccccc2[N+](=O)[O-])C(N)=N1
inactive: [1] -26.9% | [2] -0.05% | [3] 10.8% | [4] 4.8% | [5] -5.6% | [6] 24.1%

CCCCOC(=O)NC(=O)c1cc2cc(Cl)ccc2oc1=O
inactive: [1] 4.65% | [2] 17.9% | [3] 13.9% | [4] 10.7% | [5] 23.1% | [6] 18.8%

CC(O)CNC(=O)C(C)(C)O (stereo not given)
inactive: [1] 36% | [2] 13.6% | [3] 20.7% | [4] 9.65% | [5] 21.8% | [6] 18.9%

[N-]=[N+]=CC(=O)CCC(=O)N(c1ccccc1)c1ccccc1
inactive: [1] -30% | [2] -20.8% | [3] -52.5% | [4] -28.5% | [5] 2.2% | [6] -30.6%

NC(=S)/N=C(/c1nc2ccc(Cl)cc2[nH]c1=O)C(O)c1ccccc1Cl (stereo not given)
inactive: [1] -2.85% | [2] -21.8% | [3] -20.2% | [4] 4.35% | [5] 22.5% | [6] 5.75%

CC(=O)N(CCC(C)C)CCC(C)C
inactive: [1] 17.9% | [2] 2.3% | [3] 5.5% | [4] 14.3% | [5] -8.05% | [6] -11.2%

O=C(O)CCN1C(=O)CSC1=S
inactive: [1] 6.7% | [2] 2.15% | [3] -21.8% | [4] -2.4% | [5] 20.6% | [6] -5.7%

CNC(=O)OCc1cc(C)cc(C)c1-c1ccco1
inactive: [1] -4.95% | [2] -9.15% | [3] 28.4% | [4] 4% | [5] 10.3% | [6] 7.05%

O=C1NC(Cc2ccccc2)C(=O)NC1Cc1ccccc1 (stereo not given)
inactive: [1] 2.35% | [2] -6.7% | [3] 7.7% | [4] -22.8% | [5] -4.95% | [6] -1.35%

CC1CCC2(OC1)OC1CC3C4CC=C5CC(O)CCC5(C)C4CCC3(C)C1C2C (stereo not given)
inactive: [1] 21.8% and 13.3% | [2] 16.9% and -23.6% | [3] -1.5% and 3.2% | [4] -3.95% and 4% | [5] 1.35% and 14.8% | [6] 32.9% and 15.3%
